Here are results for 6 molecules from PubChem BioAssay (Tox21).

Inconclusive results are not listed. Calls of active or inactive are those of the source. Unless noted, the call rests on the fitted dose curve; in most records, active means well fitted curve in the direction sought with a large enough effect in the repeat runs; inconclusive means weak or mixed curves; inactive means no such curve, though single readings can be large; an effect the other way counts as inactive or inconclusive.

Assay [1] in a line: qHTS assay to identify small molecule antagonists of the sonic hedgehog signaling (Shh) pathway (AID 1259369; calls by dose curve; further: potency means the concentration at half of the fitted maximal effect; nearly all actives have a fitted effect of over 45% in size). An outline of the steps: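 NIH/3T3-derived 3T3Gli1-Luc cells with stably integrated Gli1-Luc reporter were preincubated 4hr at 37 C, then given compounds in DMSO plus Shh conditioned medium and incubated 24hr. Firefly luciferase luminescence read after 30min reagent at room temperature.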
A general note: In qHTS, concentration-response curves come from the screen itself.

Assay [2] in a line: qHTS assay to identify small molecule agonists of the estrogen receptor beta (ER-beta) signaling pathway - cell viability counter screen (AID 1259380). Further: nearly all actives have a fitted effect of over 30% in size. Further: potency means the concentration at half of the fitted maximal effect. A digest of the protocol:
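ER-beta-UAS-bla HEK293T cells in medium with 2% charcoal-stripped FBS were preincubated 6 hr at 37C, dosed with compound in DMSO for 16 hr, then after the bla read, CellTiter-Glo was added for 30 min at room temperature; luminescence recorded.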

Assay [3] can be described thus: qHTS assay to identify small molecule agonists or antagonists of the thyroid stimulating hormone receptor (TSHR) signaling pathway - wild type cell line counter screen (AID 1259384; calls by dose curve). An outline of the steps: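 Wild-type HEK293 cells were plated 18 h at 37 C/5% CO2, pin-dosed with compound plus Ro20-1724 medium, held 30 min at room temperature, then given cAMP-d2 and anti-cAMP-cryptate; fluorescence was read after 1 h. Fifteen concentrations, triplicate.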

For assay [4], the target named is Thyrotropin receptor (Homo sapiens) (UniProt P16473). The assay is described as follows: qHTS assay to identify small molecule antagonists of the thyroid stimulating hormone receptor (TSHR) signaling pathway (AID 1259385; calls by dose curve; further: nearly all actives have a fitted effect of over 20% in size). A digest of the protocol: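 TSHR-HEK293 cells were plated and held 18 h at 37C/5% CO2, then given compound plus Ro20-1724 and stimulated with TSH at 1.5 ng/mL final. After 30 min at room temperature, cAMP was detected with cAMP-d2/anti-cAMP-cryptate (1 h) by fluorescence.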

The nature of assay [5]: qHTS assay to identify small molecule agonists of the estrogen receptor alpha (ER-alpha) signaling pathway in the presence of an antagonist - cell viability counter screen (AID 1259386).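 Further: series mostly up to about 92 µM; cells exposed to compounds for 22 h at 37 °C before the viability read; nearly all actives have a fitted effect of over 30% in size.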 A digest of the protocol: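 VM7Luc4E2 cells (endogenous full-length ER-alpha, 4×ERE-luciferase) were held 5 days in phenol red-free medium with 10% charcoal-stripped FBS, plated, then given 10.0nM ICI-182,780 and compounds at 15 concentrations for 22hr at 37C; viability read by CellTiter-Fluor fluorescence.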

Assay [6] deals with Progesterone receptor (Homo sapiens) (UniProt P06401). In words: qHTS assay to identify small molecule agonists of the progesterone receptor (PR) signaling pathway (AID 1346784; calls by dose curve; further: nearly all actives have a fitted effect of over 30% in size). An outline of the steps:
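Cells (PR-UAS-bla HEK 293T, GripTite) were plated in assay medium containing 2% charcoal-stripped FBS and incubated 6 hr. Test compounds in DMSO were added for 16 hr at 37C. FRET substrate was then loaded for 2 hr at room temperature before fluorescence reading.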

For assay [7] the target is unchanged. In words: qHTS assay to identify small molecule antagonists of the progesterone receptor (PR) signaling pathway (AID 1346795; active means well fitted inhibition curve with a large enough effect in the signal ratio in the repeat runs, not every such curve was filed as active; the % refers to the signal ratio; further: potency means the concentration at half of the fitted maximal effect). A digest of the protocol:
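Antagonist mode: compounds tested against 1 nM (final) promegestone stimulation in HEK293T cells expressing PR-UAS-bla reporter, 16 hr at 37C, 5% CO2; beta-lactamase activity detected via B/G FRET substrate after 2 hr at room temperature.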

Assay [8] can be described thus: qHTS assay to identify small molecule antagonists of the TGF-beta/Smad signaling pathway - cell viability counter screen (AID 1346824). Further: nearly all actives have a fitted effect of over 50% in size. An outline of the steps:
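SBE-bla HEK 293T cells were plated overnight at 37 C, then given compounds in DMSO plus TGF-beta1 (added as 0.25 ng/mL solution) for 5 hr. After the bla read, CellTiter-Glo was added to the same wells and luminescence read after 30 min at room temperature.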

The nature of assay [9]: qHTS assay to identify small molecule agonists of the TGF-beta/Smad signaling pathway - cell viability counter screen (AID 1346829). Further: top concentration of the series differs between compounds; nearly all actives have a fitted effect of over 45% in size. A digest of the protocol: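 Same-well cytotoxicity: CellTiter-Glo added after the 2 hr room-temperature beta-lactamase substrate step, luminescence measured 30 min later; cells had 5 hr of compound at 37 C.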
A short description of assay [10]: qHTS assay to identify small molecule agonists of the TGF-beta/Smad signaling pathway (AID 1346859; active means well fitted activation curve with a large enough effect in the signal ratio in the repeat runs, not every such curve was filed as active; the % refers to the signal ratio; further: series mostly up to about 77 µM). A digest of the protocol: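 Reporter line: HEK 293T with stably integrated SBE-controlled beta-lactamase. Compound exposure lasts 5 hr at 37 C and 5% CO2; substrate loading follows for 2 hr at room temperature, with emission read at 460 and 530 nm.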
The target in assay [11] is Thyrotropin-releasing hormone receptor (Homo sapiens) (UniProt P34981). In words: qHTS assay to identify small molecule antagonists of the thyrotropin-releasing hormone receptor (TRHR) signaling pathway (AID 1346877; active means well fitted inhibition curve with a large enough effect in the repeat runs, not every such curve was filed as active; further: series mostly up to about 51 µM). An outline of the steps:
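TRHR-expressing HEK293 cells were seeded, cultured 18 h at 37 °C, then loaded with calcium dye for 2 h. Compounds were pre-incubated 5 min at room temperature before 1 nM TRH (final) was added, and kinetic fluorescence was recorded for 3 min.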

The target is the same in assay [12]. In words: qHTS assay to identify small molecule agonists of the thyrotropin-releasing hormone receptor (TRHR) signaling pathway (AID 1346891; calls by dose curve; further: series mostly up to about 58 µM). A digest of the protocol: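 Cells: TRHR-Hek293, seeded and incubated 18 h. Dye loading: 2 h at 37 °C. Compound added from DMSO stock by pin tool. Read-out: kinetic calcium fluorescence over 3 min.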
Assay [13] has as its target Estrogen receptor beta (Homo sapiens) (UniProt Q92731). The assay is described as follows: qHTS assay to identify small molecule agonists of the estrogen receptor beta (ER-beta) signaling pathway (AID 1259377; active means well fitted activation curve with a large enough effect in the signal ratio in the repeat runs, not every such curve was filed as active; the % refers to the signal ratio; further: potency means the concentration at half of the fitted maximal effect). A digest of the protocol:
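Agonist mode cell assay in GripTite HEK293T cells expressing an ER-beta fusion that drives beta-lactamase from an Upstream Activator Sequence; 16 hr compound exposure at 37C, then 2 h LiveBLAzer B/G FRET substrate at room temperature, fluorescence read-out.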

Assay [14] shares this target. In words: qHTS assay to identify small molecule antagonists of the estrogen receptor beta (ER-beta) signaling pathway (AID 1259378; active means well fitted inhibition curve with a large enough effect in the signal ratio in the repeat runs, not every such curve was filed as active; the % refers to the signal ratio). A digest of the protocol:
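ER-beta-UAS-bla HEK293T (GripTite) cells in 2% charcoal-stripped FBS medium were preincubated 6 hr at 37C, dosed with compound, then stimulated with 1 nM E2 (final) for 16 hr; beta-lactamase reporter read by B/G FRET fluorescence after 2 hr substrate loading.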

Assay [15] in a line: qHTS assay to identify small molecule agonists of the androgen receptor (AR) signaling pathway in the presence of an antagonist - cell viability counter screen (AID 1259379). Further: series mostly up to about 92 µM; nearly all actives have a fitted effect of over 25% in size. A digest of the protocol:
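MDA-kb2 human breast carcinoma cells (stable MMTV-luciferase, AR/GR responsive) were seeded 3,000 cells/well, pre-incubated 5 hr at 37C without CO2, then given 3.0uM nilutamide and compounds at 15 concentrations for 16 hr. Viability was read by CellTiter-Fluor fluorescence.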

Assay [16] in a line: qHTS assay to identify small molecule antagonists of the estrogen receptor beta (ER-beta) signaling pathway - cell viability counter screen (AID 1259382). Further: series mostly up to about 92 µM; nearly all actives have a fitted effect of over 55% in size. A digest of the protocol:
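ER-beta-UAS-bla HEK293T cells (2,000/well, 2% charcoal-stripped FBS) were pre-incubated 6 hr at 37C, then given compound plus 1nM final 17-beta-estradiol for 16 hr. Viability was read in the same wells by CellTiter-Glo luminescence after 30 min at room temperature.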

Assay [17] concerns the target Estrogen receptor (Homo sapiens) (UniProt P03372). In words: qHTS assay to identify small molecule agonists of the estrogen receptor alpha (ER-alpha) signaling pathway in the presence of an antagonist (AID 1259383; calls by dose curve; further: nearly all actives have a fitted effect of over 15% in size; further: potency means the concentration at half of the fitted maximal effect; on activation: top concentration of the series differs between compounds). A digest of the protocol:
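VM7Luc4E2 cells (endogenous full-length ER-alpha, 4×ERE-luciferase) were precultured 5 days in phenol red-free medium with 10% charcoal-stripped FBS, given 10.0nM ICI-182,780 (final), then treated with compounds at 15 concentrations for 22hr at 37C; luminescence read with ONE-Glo.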

Assay [18] deals with Androgen receptor (Homo sapiens) (UniProt P10275). The assay is described as follows: qHTS assay to identify small molecule agonists of the androgen receptor (AR) signaling pathway in the presence of an antagonist (AID 1259381; calls by dose curve; further: nearly all actives have a fitted effect of over 15% in size). An outline of the steps:
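MDA-kb2 human breast carcinoma cells carrying an MMTV-luciferase reporter (AR- and GR-responsive) were treated with compounds at 15 concentrations plus 3.0uM final nilutamide for 16hr at 37C without CO2; luminescence was read after ONE-Glo addition.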

A short description of assay [19]: qHTS assay to identify small molecule antagonists of the progesterone receptor (PR) signaling pathway - cell viability counter screen (AID 1346798). Further: series mostly up to about 92 µM; nearly all actives have a fitted effect of over 50% in size. An outline of the steps:
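Counter screen for cytotoxicity: viability of PR-UAS-bla HEK293T cells was measured with CellTiter-Glo luminescence following 16 hr compound exposure in the presence of R5020.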

Assay [20] can be described thus: qHTS assay to identify small molecule agonists of the progesterone receptor (PR) signaling pathway - cell viability counter screen (AID 1346799; calls by dose curve; further: nearly all actives have a fitted effect of over 45% in size). A digest of the protocol:
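Cells (PR-UAS-bla HEK293T) are plated at 3,000/well in 2% charcoal-stripped FBS medium, rested 6 hr, dosed and incubated 16 hr at 37C. CellTiter-Glo is then added and luminescence measured after 30 min at room temperature.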

Estrogen receptor (Homo sapiens), sequence (P03372 whole entry, looked up): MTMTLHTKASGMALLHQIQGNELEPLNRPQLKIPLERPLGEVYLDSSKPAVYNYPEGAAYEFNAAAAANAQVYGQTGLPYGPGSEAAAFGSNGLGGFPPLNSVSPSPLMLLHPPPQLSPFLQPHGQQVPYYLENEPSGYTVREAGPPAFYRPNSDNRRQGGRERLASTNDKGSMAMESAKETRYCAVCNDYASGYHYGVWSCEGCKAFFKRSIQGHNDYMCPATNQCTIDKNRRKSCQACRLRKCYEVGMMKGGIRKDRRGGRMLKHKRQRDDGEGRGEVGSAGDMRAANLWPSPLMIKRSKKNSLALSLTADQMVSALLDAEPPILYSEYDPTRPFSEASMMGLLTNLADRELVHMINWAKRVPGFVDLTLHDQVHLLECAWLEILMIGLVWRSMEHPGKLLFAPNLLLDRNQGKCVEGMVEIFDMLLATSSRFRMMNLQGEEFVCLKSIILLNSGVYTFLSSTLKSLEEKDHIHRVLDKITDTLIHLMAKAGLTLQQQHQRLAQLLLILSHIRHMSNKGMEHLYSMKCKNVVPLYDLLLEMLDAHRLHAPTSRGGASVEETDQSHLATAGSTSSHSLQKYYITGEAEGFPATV
Estrogen receptor beta (Homo sapiens), sequence (Q92731 whole entry, looked up, the tested form may be a part): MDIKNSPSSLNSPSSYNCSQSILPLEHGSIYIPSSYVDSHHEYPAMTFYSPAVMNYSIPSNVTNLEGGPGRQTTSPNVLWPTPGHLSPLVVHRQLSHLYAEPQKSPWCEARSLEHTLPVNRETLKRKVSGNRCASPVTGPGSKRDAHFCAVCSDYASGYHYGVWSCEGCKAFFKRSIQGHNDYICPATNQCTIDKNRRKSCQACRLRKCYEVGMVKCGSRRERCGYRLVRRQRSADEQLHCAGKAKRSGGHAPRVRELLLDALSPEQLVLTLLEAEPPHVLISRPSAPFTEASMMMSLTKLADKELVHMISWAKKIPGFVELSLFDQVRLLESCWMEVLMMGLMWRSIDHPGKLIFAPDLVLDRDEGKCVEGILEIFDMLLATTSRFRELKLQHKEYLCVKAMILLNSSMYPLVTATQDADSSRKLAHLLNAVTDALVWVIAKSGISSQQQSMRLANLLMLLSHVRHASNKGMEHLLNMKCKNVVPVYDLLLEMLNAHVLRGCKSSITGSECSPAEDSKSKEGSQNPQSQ
Thyrotropin-releasing hormone receptor (Homo sapiens), sequence (P34981 whole entry, looked up): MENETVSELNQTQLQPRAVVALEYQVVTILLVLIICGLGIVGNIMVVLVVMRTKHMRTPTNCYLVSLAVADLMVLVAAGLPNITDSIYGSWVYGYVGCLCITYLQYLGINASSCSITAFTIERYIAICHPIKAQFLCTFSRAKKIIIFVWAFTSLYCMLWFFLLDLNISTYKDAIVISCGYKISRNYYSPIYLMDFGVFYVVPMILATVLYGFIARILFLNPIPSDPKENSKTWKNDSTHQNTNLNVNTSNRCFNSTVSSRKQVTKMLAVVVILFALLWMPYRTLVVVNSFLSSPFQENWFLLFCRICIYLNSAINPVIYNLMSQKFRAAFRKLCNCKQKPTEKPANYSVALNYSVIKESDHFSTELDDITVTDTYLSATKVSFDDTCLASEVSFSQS
Progesterone receptor (Homo sapiens), sequence (P06401 whole entry, looked up): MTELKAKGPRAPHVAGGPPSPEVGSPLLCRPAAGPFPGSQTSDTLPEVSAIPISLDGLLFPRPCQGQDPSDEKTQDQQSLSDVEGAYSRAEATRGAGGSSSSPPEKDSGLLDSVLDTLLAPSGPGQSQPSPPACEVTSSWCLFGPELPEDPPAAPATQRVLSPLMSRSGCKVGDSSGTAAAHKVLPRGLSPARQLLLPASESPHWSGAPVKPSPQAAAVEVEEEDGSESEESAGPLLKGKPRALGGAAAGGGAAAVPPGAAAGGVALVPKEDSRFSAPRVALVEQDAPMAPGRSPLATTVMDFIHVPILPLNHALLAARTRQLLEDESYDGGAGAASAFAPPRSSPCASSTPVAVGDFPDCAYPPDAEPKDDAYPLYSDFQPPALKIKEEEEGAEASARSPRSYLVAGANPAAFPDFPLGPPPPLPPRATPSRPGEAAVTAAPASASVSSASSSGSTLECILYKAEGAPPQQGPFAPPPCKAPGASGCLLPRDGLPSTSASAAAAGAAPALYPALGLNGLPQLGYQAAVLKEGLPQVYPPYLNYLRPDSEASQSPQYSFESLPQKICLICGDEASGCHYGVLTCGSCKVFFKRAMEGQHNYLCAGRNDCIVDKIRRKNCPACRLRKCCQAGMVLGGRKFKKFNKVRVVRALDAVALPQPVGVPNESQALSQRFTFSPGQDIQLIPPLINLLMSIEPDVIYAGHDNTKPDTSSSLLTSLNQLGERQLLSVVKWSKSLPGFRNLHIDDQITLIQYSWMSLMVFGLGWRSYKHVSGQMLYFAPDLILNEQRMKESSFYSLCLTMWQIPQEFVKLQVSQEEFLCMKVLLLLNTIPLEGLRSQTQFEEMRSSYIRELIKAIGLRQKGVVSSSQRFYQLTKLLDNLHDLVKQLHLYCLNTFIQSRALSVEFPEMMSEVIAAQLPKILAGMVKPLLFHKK
Thyrotropin receptor (Homo sapiens), sequence (P16473 whole entry, looked up): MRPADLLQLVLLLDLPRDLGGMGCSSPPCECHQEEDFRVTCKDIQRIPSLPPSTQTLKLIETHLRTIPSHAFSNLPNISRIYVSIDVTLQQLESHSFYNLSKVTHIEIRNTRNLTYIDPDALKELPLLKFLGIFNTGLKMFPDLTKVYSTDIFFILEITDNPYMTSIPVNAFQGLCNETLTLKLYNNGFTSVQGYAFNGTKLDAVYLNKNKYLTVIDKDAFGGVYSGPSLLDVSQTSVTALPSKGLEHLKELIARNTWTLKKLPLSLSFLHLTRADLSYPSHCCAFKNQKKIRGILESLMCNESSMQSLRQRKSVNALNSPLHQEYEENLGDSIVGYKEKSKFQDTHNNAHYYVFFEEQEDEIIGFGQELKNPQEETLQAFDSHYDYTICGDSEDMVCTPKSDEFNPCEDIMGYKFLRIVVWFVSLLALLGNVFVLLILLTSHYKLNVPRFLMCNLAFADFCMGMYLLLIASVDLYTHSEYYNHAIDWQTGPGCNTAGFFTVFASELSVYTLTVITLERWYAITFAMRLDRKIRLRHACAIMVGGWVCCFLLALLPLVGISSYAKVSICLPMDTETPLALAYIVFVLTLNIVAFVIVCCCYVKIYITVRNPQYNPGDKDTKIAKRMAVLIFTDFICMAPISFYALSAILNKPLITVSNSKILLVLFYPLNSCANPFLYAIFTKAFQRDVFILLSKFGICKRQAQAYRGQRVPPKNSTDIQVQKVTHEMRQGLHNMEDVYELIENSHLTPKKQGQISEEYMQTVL
Androgen receptor (Homo sapiens), sequence (P10275 whole entry, looked up): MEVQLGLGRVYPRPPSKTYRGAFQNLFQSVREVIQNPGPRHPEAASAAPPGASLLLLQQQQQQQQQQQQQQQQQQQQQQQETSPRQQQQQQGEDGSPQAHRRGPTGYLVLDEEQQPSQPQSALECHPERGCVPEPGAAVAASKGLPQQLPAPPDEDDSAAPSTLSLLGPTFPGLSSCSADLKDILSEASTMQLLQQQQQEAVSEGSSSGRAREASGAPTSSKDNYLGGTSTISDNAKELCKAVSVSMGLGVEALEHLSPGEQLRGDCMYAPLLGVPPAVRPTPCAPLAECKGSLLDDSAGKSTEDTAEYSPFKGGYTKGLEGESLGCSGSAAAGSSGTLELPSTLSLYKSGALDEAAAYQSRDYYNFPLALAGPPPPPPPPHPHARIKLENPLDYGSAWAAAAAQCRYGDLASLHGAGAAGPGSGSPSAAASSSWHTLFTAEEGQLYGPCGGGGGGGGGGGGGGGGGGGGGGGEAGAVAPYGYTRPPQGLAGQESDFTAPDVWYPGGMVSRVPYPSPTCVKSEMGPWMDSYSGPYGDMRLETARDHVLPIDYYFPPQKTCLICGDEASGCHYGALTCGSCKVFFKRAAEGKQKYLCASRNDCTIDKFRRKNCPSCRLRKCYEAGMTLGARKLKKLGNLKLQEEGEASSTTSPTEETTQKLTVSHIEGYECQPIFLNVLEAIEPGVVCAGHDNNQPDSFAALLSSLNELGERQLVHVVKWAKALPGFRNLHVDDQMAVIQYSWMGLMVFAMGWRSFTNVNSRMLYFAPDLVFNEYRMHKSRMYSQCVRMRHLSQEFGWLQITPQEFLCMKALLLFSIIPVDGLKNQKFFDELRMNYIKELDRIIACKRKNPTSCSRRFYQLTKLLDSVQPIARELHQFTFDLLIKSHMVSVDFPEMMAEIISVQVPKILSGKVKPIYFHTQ

With `CC(C)C[C@H]1C(=O)N2CCC[C@H]2[C@]2(O)O[C@](NC(=O)[C@@H]3C=C4c5cccc6[nH]c(Br)c(c56)C[C@H]4N(C)C3)(C(C)C)C(=O)N12`, the Potency in assay [1] was 5.19 µM (active). The Potency result in assay [2], in assay [3], in [4], in assay [5], in assay [6] and in [7] was “inactive” in each case. Besides, the Potency entry in assay [8], in [10] and in assay [12] was “inactive” throughout. Moreover, the outcome in assay [9] and in assay [11] was inactive.

As for `CCCCNc1ccc(C(=O)OCCOCCOCCOCCOCCOCCOCCOCCOCCOC)cc1`, the Potency entry in assay [13], in [14], in [15], in [16], in [17] and in assay [3] was “inactive” each time. Also, the Potency result in assay [6], in assay [7], in assay [8], in [10] and in [12] was “inactive” in each case. Moreover, the result in assay [9] and in assay [11] was inactive.

Regarding `COc1ccc(C(=O)c2ccc(OC)cc2O)c(O)c1`, the results for the Potency in assay [13] and in [17] were 48.9 µM (active) and 8.7 µM (active), respectively. The Potency entry in [14], in assay [2], in assay [18], in [16], in assay [3] and in assay [4] was “inactive” throughout. Besides, the Potency result in assay [5], in [6], in assay [19], in assay [8], in [10] and in assay [12] was “inactive” each time. Also, the call in assay [9] and in [11] was inactive.

On to `OCCN1CCN(CCCN2c3ccccc3C=Cc3ccccc32)CC1`, for which the Potency entry in assay [13], in assay [15], in [17], in [3], in [7] and in assay [19] was “inactive” throughout. In addition, the Potency entry in assay [8] and in assay [10] was “inactive” in each case. The Potency in assay [2] is 5.31 µM (active). Further, the outcome in [9] was inactive.

Turning to `COc1cc2c(cc1OC)C(C(C(=O)N(CCc1ccc(OC)c(OC)c1OC)CCc1ccc(OC)c(OC)c1OC)c1ccccc1)=NCC2` (configuration not stated), the Potency result in assay [13], in [2], in assay [16], in assay [3], in assay [4] and in [6] was “inactive” throughout. In addition, the Potency entry in assay [7], in assay [8], in [10] and in [12] was “inactive” in each case. Further, the result in assay [9] and in assay [11] was inactive.

As to `COc1cccc(N(C)C(=S)Oc2ccc3c(c2)CCCC3)n1`, the Potency entry in [13], in assay [14], in [15], in [16], in [17] and in assay [5] was “inactive” each time. Moreover, the Potency entry in assay [19], in assay [20], in assay [8], in [10] and in assay [12] was “inactive” each time. The Potency in assay [7] was 18.8 µM (active). Moreover, the molecule was called inactive in [9] and in [11].
